# Compounds without any hit were thinned out: in the full panel of roughly 83,000, 20% have a hit.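 A percent growth of 40 corresponds to 60% growth inhibition; 0 means no net growth; -100 means all cells died. Active threshold: below 10.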 A number with no mark means an inactive call. The source made the active and inactive calls.
# Key:
# Test in all cases: NCI-60 one-dose screen, 48 h (100 = growth as untreated, 0 = no growth, -100 = all killed)
# Details in all cases: 10 µM unless noted
# SR leukemia = system: SR leukemia
# RPMI-8226 leukemia = system: RPMI-8226 leukemia
# OVCAR-8 ovarian = system: OVCAR-8 ovarian
# OVCAR-5 ovarian = system: OVCAR-5 ovarian
# OVCAR-4 ovarian = system: OVCAR-4 ovarian
# SK-OV-3 ovarian = system: SK-OV-3 ovarian
# IGROV1 ovarian = system: IGROV1 ovarian
# OVCAR-3 ovarian = system: OVCAR-3 ovarian
# HS 578T breast = system: HS 578T breast
# NCI/ADR-RES ovarian = system: NCI/ADR-RES ovarian
# T-47D breast = system: T-47D breast
# MDA-MB-435 melanoma = system: MDA-MB-435 melanoma
# SW-620 colon = system: SW-620 colon
# MCF7 breast = system: MCF7 breast
# HCT-116 colon = system: HCT-116 colon
# HCC-2998 colon = system: HCC-2998 colon
# KM12 colon = system: KM12 colon
# BT-549 breast = system: BT-549 breast
SMILES,growth (SR leukemia),growth (RPMI-8226 leukemia),growth (OVCAR-8 ovarian),growth (OVCAR-5 ovarian),growth (OVCAR-4 ovarian),growth (SK-OV-3 ovarian),growth (IGROV1 ovarian),growth (OVCAR-3 ovarian),growth (HS 578T breast),growth (NCI/ADR-RES ovarian),growth (T-47D breast),growth (MDA-MB-435 melanoma),growth (SW-620 colon),growth (MCF7 breast),growth (HCT-116 colon),growth (HCC-2998 colon),growth (KM12 colon),growth (BT-549 breast)
Cc1cc(N2CCCC2)nc(NC2CCCC(Nc3ccnc4cc(Cl)ccc34)C2)n1 (stereo not drawn),-56.6% (active),-55.6% (active),-69.8% (active),-14.8% (active),17.1%,-29% (active),-27.5% (active),-53.2% (active),-41.6% (active),-10.1% (active),-35.1% (active),-92.6% (active),-58.3% (active),-13.2% (active),-87.1% (active),-40.4% (active),-62.4% (active),
COc1cc(/C=C/C(=O)Nc2cccnc2Nc2ccc(F)cc2)cc(OC)c1OC,82.5%,69.1%,81.7%,105%,93%,107%,139%,113%,,101%,93.3%,97.4%,106%,88.3%,96.3%,109%,96.8%,92.3%
CC(C)CSc1nc(N)nc2c1ncn2C1OC(CO)C(O)C1O (stereo not drawn),111%,103%,110%,93%,109%,103%,93.4%,116%,103%,103%,106%,91%,94.4%,99.5%,,102%,96.7%,
Cc1cc(N2CCN(c3ccnc4cc(Cl)ccc34)CC2)nc(N2CCOCC2)n1,80.8%,59%,96.2%,108%,77.8%,88.3%,97.7%,85.9%,95.7%,,46.9%,88.7%,101%,75.1%,70.3%,89%,85.6%,86%
N#Cc1cnn(-c2nc3c(Cl)cccc3s2)c1N,89.9%,95.7%,80.8%,108%,-4.16% (active),78.1%,84%,98.1%,84.2%,82%,,87.1%,94.7%,,,91.1%,88.7%,90.4%
OCCNc1nccc(N2CCN(c3ccnc4cc(Cl)ccc34)CC2)n1,17.4%,89.3%,94.6%,102%,77.5%,85.2%,55.7%,81.1%,92.1%,,69%,7.31% (active),44.4%,34.2%,47.1%,86.4%,60.8%,68.3%
O=C(Nc1ccccc1Cl)c1ccc(NC2=C(Cl)C(=O)N(C3CCCCC3)C2=O)cc1,-22.2% [30 µM] (active),23.6% [30 µM],28.9% [30 µM],109% [30 µM],68.9% [30 µM],109% [30 µM],78.2% [30 µM],15.9% [30 µM],-0.344% [30 µM] (active),78.4% [30 µM],38.7% [30 µM],49.6% [30 µM],56.7% [30 µM],34.7% [30 µM],111% [30 µM],,64.9% [30 µM],
Fc1ccc(CNc2cccc3[nH]c(C(F)(F)F)nc23)cc1,66%,36.5%,90.1%,90.2%,89.3%,97.9%,109%,76.6%,82.3%,100%,,95.7%,94.6%,92.4%,,119%,90.6%,99%
COc1ccccc1NS(=O)(=O)c1ccc2oc(SC(C)C)nc2c1,54.9%,52.2%,83.1%,82.1%,53%,114%,92.1%,85.7%,95.4%,43.8%,67.2%,88.2%,102%,82.3%,63.4%,26%,98.7%,
CC1SC(c2ccc(N(C)C)cc2)N(NC(=O)C(O)(c2ccccc2)c2ccccc2)C1=O (stereo not drawn),90%,60.1%,77.4%,104%,95.7%,97.6%,80.5%,95%,103%,95%,87.6%,84.3%,104%,118%,80.8%,,87.4%,
COc1ccc(-c2nc3cc(C(=O)Nc4cc(OC)c(OC)c(OC)c4)ccc3n2C2CCCCC2)cc1,57.5%,91.7%,96.6%,98.1%,109%,104%,96.5%,101%,,98.3%,97.4%,46%,92.5%,91.2%,93.5%,104%,91.9%,94.6%
CN1CCN(CCCOc2cccc3nc(Nc4cc(Cl)cc(Cl)c4)ccc23)CC1,-30.2% (active),-14.8% (active),51.4%,3.71% (active),42.7%,90.2%,42.8%,26.3%,,6.46% (active),-25.3% (active),-46.5% (active),-66.6% (active),-80.3% (active),-26.6% (active),30.2%,-71.9% (active),65%
c1csc(C2=NN3C(C2)c2ccccc2OC3c2ccncc2)c1 (stereo not drawn),100%,92.8%,96.1%,108%,90.9%,93.8%,76.1%,98.9%,,98.4%,93.2%,99.6%,103%,77.3%,102%,96.3%,92.2%,92.4%
c1ccc2[nH]c(-c3ccc(Nc4nc(N5CCCC5)nc5[nH]ncc45)cc3)nc2c1,-31.1% (active),-34.4% (active),-55.1% (active),17.9%,10.7%,22.2%,4.03% (active),,-34% (active),1.12% (active),-52.6% (active),-76.6% (active),-64.1% (active),-21.5% (active),-71.8% (active),,-32.6% (active),59.7%
Cn1cccc1-c1nc2c3c(ccc2[nH]1)C(=O)c1ccccc1C3=O,27.1%,61.5%,85.8%,90.4%,46.5%,118%,79.1%,95%,,81.8%,-18.8% (active),105%,105%,11.6%,83.7%,86.3%,73.6%,71.7%
CCOC(=O)n1cc(-c2nonc2-c2cn(C)c3ncccc23)c2cc(F)ccc21,84%,58.3%,84.5%,87.7%,55.3%,85.8%,56.3%,77.6%,,74%,10.4%,94.7%,89.5%,27.2%,,86.4%,73.5%,93.1%
O=C1c2cc3c(cc2-c2c1c1ccc(F)cc1c(=O)n2C[C@H](O)[C@H](O)[C@H](O)CO)OCO3,-8.53% (active),-12.9% (active),-3.45% (active),-20.6% (active),5.07% (active),-30.3% (active),7.16% (active),-17% (active),,-23.8% (active),-14.8% (active),-75.6% (active),1.12% (active),0.35% (active),9.02% (active),-50.2% (active),3.9% (active),-11.3% (active)
O=C(COc1ccc(-c2nc3cc(Cl)c(Cl)cc3[nH]2)cc1)N=Nc1c(O)[nH]c2ccccc12,9.9% (active),8.82% (active),-24.2% (active),53.6%,-55.1% (active),4.99% (active),33.2%,,-36.3% (active),85.1%,-37.9% (active),25.6%,-32.3% (active),-49.7% (active),16.2%,-3.87% (active),-38.8% (active),64.7%
